About 8,600 (12%) of roughly 69,000 compounds showed an effect of 50% or more. Many of the other results were omitted from the sample, so strong results are more common in it than they were.

The subject of this assay is Plasmodium berghei. Nature of the assay: Screen against P. berghei liver stage (PbLuc), transformed with Luciferase, at 10uM. Particulars: tested at 10 uM. The class given is functional, HepG2.
In the case of `CCOC(C)c1nc(CNc2cccc(Cl)c2OC)cs1` (stereo not given), the INHIBITION is -3.08%.

Regarding `COCCN1C[C@@H](C)[C@@]2(COCCN(C(=O)c3ccccn3)C2)C1`, the INHIBITION worked out at 36.2%.

`CN(C)c1ccc2c(c1)CN(C(=O)c1cnccn1)C2c1cnco1` (stereo not given): the INHIBITION is given as 31.9%.

Consider `CCS(=O)(=O)NCCCNCc1c(C)nn(C)c1N(C)C`, for which the INHIBITION came to 23.25%.

On to `CC(C)c1nn(C)c(N(C)C)c1CNCc1cccnc1`, for which the INHIBITION amounted to -3.48%.

On to `CN(C)C(=O)C1CSCN1C(=O)CCc1ccco1` (stereo not given), for which the INHIBITION is listed as -75%.

`O=C1CCC(=O)N1c1nn(Cc2ccccc2Cl)cc1Cl`: the INHIBITION was 20.4%.

On to `CCN1CCCn2c(nc(CNC(=O)c3cnoc3C)cc2=O)C1`, for which the INHIBITION came out at -24%.

For `O=C(c1ccco1)N1CCCC1C1CCN(Cc2ccccc2)CC1` (stereo not given), the INHIBITION is 21.3%.

On to `Cn1cc(CN2CCCCC2c2ccc(-c3cccc(F)c3)nc2)cn1` (stereo not given), for which the INHIBITION was 62.9%.

Take `Cn1ccnc1CN1CCCN(C(=O)c2ccc3ccccc3c2)CC1`: the INHIBITION came to 27.8%.

For `CCCC(=O)N(CCCN1CCOCC1)c1nc2c(Cl)cccc2s1`, the INHIBITION was determined as 71.4%.

Regarding `Cc1cccc(CNC(=O)Nc2ccn(CCN(C)C)n2)c1`, the INHIBITION amounted to -23.8%.

Regarding `CC(C)N1CC(C(=O)N2CCc3c(nc(CC4CC4)[nH]c3=O)C2)CC1=O` (stereo not given), the INHIBITION is reported as 20.6%.

With `CC(=O)NC1CCCN(C(=O)NCc2cccnc2)C1` (stereo not given), the INHIBITION was -51.5%.

Consider `Cc1cnc(N2C[C@@H]3CN(Cc4ccco4)CCC[C@]3(C(=O)O)C2)nc1`, for which the INHIBITION was 15.3%.

Turning to `Cn1cccc1C(=O)NCc1cn2c(n1)CN(Cc1ccccn1)CC2`, the INHIBITION is on record as -37.6%.

As to `Cc1ccc(Cn2nc(C)c3c(C(=O)O)c(Cl)c(C4CC4)nc32)cc1`, the INHIBITION is listed as 31.7%.

For `Cc1ccc(C(=O)NS(C)(=O)=O)cc1I`, the INHIBITION was 32.3%.

With `NC(=O)CNC(=O)c1ccc(CNCc2ccc(Cl)cc2Cl)cc1`, the INHIBITION came out at 48.9%.

With `CN(C)C(=O)[C@H]1C[C@H]2CN(CCc3ccccc3)C[C@@H]1O2`, the INHIBITION is 66%.

Consider `CN(C)Cc1ccnc(C2CN(CCCc3ccccc3)CCO2)n1` (stereo not given), for which the INHIBITION is on record as 42.6%.

With `Cn1cc(CN2CCCC(c3nccnc3-c3cccc(F)c3)C2)cn1` (stereo not given), the INHIBITION came out at 9.05%.

In the case of `Cc1nc(CN(C)C(=O)C2CC(=O)N(c3cccc(O)c3)C2)cs1` (stereo not given), the INHIBITION is 7.6%.

With `Cc1ccc(-c2cc(N)c(=O)n(CC(=O)NC3CCCCC3)n2)s1`, the INHIBITION is recorded as 55.2%.

For `c1coc(CN2CCO[C@H]3[C@@H](OCC4CC4)CC[C@@H]32)c1`, the INHIBITION is 6.67%.

In the case of `CC(C)COCc1cncc2c1CCN(Cc1cnn(C)c1)C2`, the INHIBITION was 71.8%.

For the molecule `O=C(Cn1ccc2ccc(F)cc21)NCc1ccc(C(=O)O)cc1`, the INHIBITION was 6%.

For `CC(C)(C)c1nnc(CN2CCN(C(=O)N3CCCCC3)CC2)o1`, the INHIBITION was 29.5%.

As for `O=C(CC1=CSC2=NCCCN12)N1CCCCC1c1cccc(F)c1` (stereo not given), the INHIBITION was 32.3%.

Take `Cc1cnn(CC2CCCN2C(=O)c2c(C)noc2C)c1` (stereo not given): the INHIBITION was determined as 12.7%.

Turning to `Cc1ccnc(NCCNC(=O)CCNC(=O)c2ccccc2F)c1`, the INHIBITION stood at 57%.

With `CNc1nccnc1C1CN(C(=O)c2cc[nH]n2)CCO1` (stereo not given), the INHIBITION is -22.5%.

For `CO[C@H]1CCN(C(=O)c2ccsc2)[C@@H]2CN(CC3CC3)C[C@H]12`, the INHIBITION stood at 0.112%.

`COc1ccc(CN2CCc3ncnc(C4CC4)c3CC2)cc1`: the INHIBITION is reported as 47.4%.

As to `CN(C)c1nc(N)nc(CN2CCCC(c3ccccc3)CC2)n1` (stereo not given), the INHIBITION is 57.8%.

Consider `CCNC(=O)CCC(=O)N1CCC(Oc2cc(C)ccc2C)CC1`, for which the INHIBITION was 14.9%.

As to `Cc1cnc(N2CCCC3(COCCN(c4ccc(C)nn4)C3)C2)nc1` (stereo not given), the INHIBITION is on record as 52.6%.

In the case of `CN(C)C[C@H]1OC[C@@H]2CCN(S(=O)(=O)c3ccc(F)cc3)C[C@@H]21`, the INHIBITION was 42.7%.

Regarding `Cc1cc(CNCc2c(C)n(CC(C)C)c3ccccc23)[nH]n1`, the INHIBITION was 27.4%.

With `COCCN1CCC(c2nc3ccc(NC4CCC4)cn3n2)CC1`, the INHIBITION was determined as 57.5%.

`CC1CN(C(=O)NCc2cccc(C#N)c2)CCN1CC(F)(F)F` (stereo not given): the INHIBITION was 19%.

Turning to `COc1ccc(NC(C)c2nnnn2-c2ccccc2)cn1` (stereo not given), the INHIBITION turned out to be 18.3%.

Turning to `CC(C)CN1C[C@H]2CCN(c3ncccn3)CC[C@H]2S1(=O)=O`, the INHIBITION amounted to -14.9%.

`Cc1cc(C)n(C2CN(CC(O)c3ccc(C(F)(F)F)cc3)C2)n1` (stereo not given): the INHIBITION is listed as -24.2%.

Take `O=C(CN(Cc1cccnc1)CC1CCCO1)Nc1ccc(F)cc1` (stereo not given): the INHIBITION amounted to 21.6%.

Turning to `CSCc1cccc(S(=O)(=O)NCCCN2CCOCC2)c1`, the INHIBITION came to 18.5%.

As to `O=c1c(NCCc2ccc(O)cc2)c(NCc2ccco2)c1=O`, the INHIBITION was 45.7%.

In the case of `O=C(CC1CC1)NC[C@]12COC[C@H]1CN(c1ncccn1)C2`, the INHIBITION worked out at 88%.

As for `COc1ccc(C2CCCCCN2S(C)(=O)=O)cc1` (stereo not given), the INHIBITION came to 27.4%.

With `Cc1ccccc1C(=O)N1CCO[C@H]2[C@H](OCCN(C)C)CC[C@@H]21`, the INHIBITION is recorded as -0.371%.

Turning to `CNC(=O)C1Cn2ccnc2C2(CCN(C(=O)CC3CCCC3)CC2)O1` (stereo not given), the INHIBITION is listed as -10.3%.

`CC(C)(C)c1cnc(CN2CCCCC2Cn2cccn2)o1` (stereo not given): the INHIBITION is reported as 14.4%.

In the case of `CCSc1ccc(C(=O)N2CCCC2C(=O)N2CCOCC2)cn1` (stereo not given), the INHIBITION is recorded as 23.6%.

Turning to `Cc1nc(NCC2CC2)nc2c1COCC21CCN(C(=O)NC(C)C)C1` (stereo not given), the INHIBITION was 29.9%.

For the molecule `CCN1CCn2c(C)cnc2C12CCN(C(=O)Cc1ccccc1)CC2`, the INHIBITION is 30.9%.

With `Cc1csc(C(=O)N2CCCC(c3[nH]ncc3S(C)(=O)=O)C2)c1` (stereo not given), the INHIBITION came out at 27.8%.

On to `CC(=O)Nc1ccc(CN(C)Cc2snnc2C)cc1`, for which the INHIBITION stood at 34.6%.

For `Cc1cc(C)n(CC2CN(Cc3ccc(C(N)=O)cc3)CCO2)n1` (stereo not given), the INHIBITION is 46.1%.

With `CN(Cc1ccncc1)C1CC2(CCN(c3ncc(F)cn3)CC2)C1`, the INHIBITION came out at 55.5%.

In the case of `CN(CCc1ccccc1)Cc1cc(C(=O)N2CCN(C)C(=O)C2)no1`, the INHIBITION is -13.2%.

For `CC(C)NC(=O)N1CCc2nc(C(=O)NCc3ccccc3)sc2CC1`, the INHIBITION is listed as 34.1%.

Take `Cc1noc(C)c1CCC(=O)N1CCOCC1CC(=O)N1CCCC1` (stereo not given): the INHIBITION is listed as -14.1%.

`Cc1noc(C)c1-c1cncc(C2CCCN2Cc2nccs2)n1` (stereo not given): the INHIBITION amounted to 15.9%.

`Cc1noc(-c2ccnc(N3CCC(CN4CCOCC4)CC3)c2)n1`: the INHIBITION is on record as 69.4%.

Source of the values: ChEMBL document CHEMBL4513216, “Probing the Open Global Health Chemical Diversity Library for Multistage-Active Starting Points for Next-Generation Antimalarials” (ACS Infect Dis, 2020).
